Screens deposited in PubChem BioAssay by National Center for Advancing Translational Sciences (NCATS).
ASM inhibitor: Inhibitors of Secretory Acid Sphingomyelinase (S-ASM): qHTS | Sphingomyelin phosphodiesterase (Homo sapiens), P17405 | placental ASM, HMU-PC fluorogenic substrate, 60 min | Potency, µM (highest dose often 57.5 µM), inactives show top-dose activity change, negative = inhibition, most hits filed as inhibitors | hit rate 0.006% among 340,000; further: potency means the concentration at half of the fitted maximal effect
Target sequence (P17405 47-631 limits assumed): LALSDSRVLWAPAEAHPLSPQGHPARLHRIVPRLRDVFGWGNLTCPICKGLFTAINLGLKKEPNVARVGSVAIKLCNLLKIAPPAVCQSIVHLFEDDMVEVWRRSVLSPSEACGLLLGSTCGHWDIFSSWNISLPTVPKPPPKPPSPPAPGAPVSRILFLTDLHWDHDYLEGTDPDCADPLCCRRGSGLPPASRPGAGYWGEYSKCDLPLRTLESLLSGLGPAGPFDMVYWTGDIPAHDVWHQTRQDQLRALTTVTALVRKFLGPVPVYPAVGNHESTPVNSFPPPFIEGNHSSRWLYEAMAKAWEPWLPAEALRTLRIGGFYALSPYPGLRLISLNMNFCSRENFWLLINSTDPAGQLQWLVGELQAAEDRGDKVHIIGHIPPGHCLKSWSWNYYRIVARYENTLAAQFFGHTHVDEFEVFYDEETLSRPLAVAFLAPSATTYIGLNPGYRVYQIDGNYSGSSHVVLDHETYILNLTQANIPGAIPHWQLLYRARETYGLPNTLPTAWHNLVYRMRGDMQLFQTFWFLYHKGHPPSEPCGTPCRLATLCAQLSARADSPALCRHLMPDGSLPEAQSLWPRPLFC
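Human placenta-derived ASM preincubated with compound 10 min at room temperature, then reacted with 9 uM (final) fluorogenic HMU-PC substrate for 60 min at 37 C. Stop solution raises pH to 10; fluorescence read at Ex 386/Em 447 nm.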
MCF10A rereplic: A quantitative high throughput screen for small molecules that induce DNA re-replication in MCF 10a normal breast cells. MCF 10A DNA re-replication, Hoechst nuclear intensity, 48 h. Potency, µM (highest dose often 46.1 µM), for inactives: at the highest dose activity, positive = re-replication, actives largely listed as activators. hit rate 2.9% among 350,000. AID 624296, 2012; further: potency means the concentration at half of the fitted maximal effect; % of control where 0% means no effect; nearly all actives have a fitted effect of over 50% in size
Giardia killer: Small Molecules that selectively kill Giardia lamblia: qHTS; Giardia lamblia trophozoite viability; activity change, % at 7.66 µM, hits read low; hit rate 0.15% among 340,000; in the data active means activity change below about -80%; inconclusive means between about -30% and that limit;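 further: parasites exposed to compound for two days anaerobically before the ATP read; on the % scale 0 is the no-effect control and ±100 the full control effect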
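Media and compound were dispensed first, then trophozoites at 100 cells/well; plates sat 48 hrs at 37 deg C without oxygen before ATP luminescence reagent was added and read after 15-30 min at room temperature.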
KB-3-1 cytotox: qHTS assay for MDR1-selective chemotherapeutics: Primary screen using the parental adenocarcinoma cell KB-3-1 | KB-3-1 viability, CellTiter-Glo ATP luminescence, 72 h | Potency, µM (highest dose often 46.1 µM), actives largely listed as cytotoxic | hit rate 1.4% among 400,000 | AID 1347075, 2019; further: potency means the concentration at half of the fitted maximal effect; on the % scale 0 is the no-effect control and ±100 the full control effect; nearly all actives have a fitted effect of over 60% in size
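Cells are dispensed, compounds pinned in, plates held at 37 °C for 72 h, then CellTiter-Glo is added and luminescence read after 10 minutes. Cell line: parental KB-3-1 in phenol-red-free DMEM, 10% FBS.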
KB-V1 MDR tox: qHTS assay for MDR1-selective chemotherapeutics: Primary screen using the drug-selected MDR subline cells KB-V1; KB-V1 MDR cells viability, CellTiter-Glo, 72 h; hit rate 3.4% among 400,000; Potency, µM (series often up to 46.1 µM), actives largely listed as cytotoxic; further: potency means the concentration at half of the fitted maximal effect; on the % scale 0 is the no-effect control and ±100 the full control effect; nearly all actives have a fitted effect of over 60% in size
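KB-V1 MDR subline cells in DMEM (phenol-red free, 10% FBS) exposed to compounds in qHTS concentration series for 72 h at 37 degrees C. Viability read by CellTiter-Glo luminescence; concentration-effect curves fitted after normalization and correction.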
SW480 rerep: A quantitative high throughput screen for small molecules that induce DNA re-replication in SW480 colon adenocarcinoma cells. SW480 DNA re-replication, Hoechst DNA content imaging, 48 h. Potency, µM (highest dose often 46.1 µM), without a hit: at the highest dose re-replication activation, most hits filed as activators. hit rate 1.8% among 340,000. AID 624297, 2012; further: potency means the concentration at half of the fitted maximal effect; % of control where 0% means no effect; nearly all actives have a fitted effect of over 55% in size
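Cells (250 per well) received 23 nL compound or DMSO by pin tool and were kept 48 hr at 37 C, 5% CO2. Nuclei were then stained with Hoechst for 40 min and scanned for DNA content.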
* = called active by the depositor; i = inactive; ? = inconclusive; . = not tested or not shown; ! = repeats disagree; [ ] = remark or other dose. Compounds with a hit are over-represented: about 6.9% of the library has one in this group of screens. Unless noted, the call rests on the fitted dose curve; in most records, active means well fitted curve in the direction sought with a large enough effect; inconclusive means small, poorly fitted or top-dose-only effect, or another doubt; inactive means no such curve, though single readings can be large; an effect the other way counts as inactive or inconclusive.

SMILES | ASM inhibitor | MCF10A rereplic | Giardia killer | KB-3-1 cytotox | KB-V1 MDR tox | SW480 rerep
COc1cc(C)c(/C=C(\C#N)C(=O)Nc2cccc(C)c2)cc1C(C)C | 8% | 21µM* | -3 | i | i | -2%
CC(C)CC(=O)c1c[nH]c(C(=O)NCCCn2ccnc2)c1 | -1% | 13% | -11 | i | i | -4%
CCC1(C)Cc2c(sc3nnn(CC(=O)Nc4ccccc4C)c(=O)c23)CO1 (configuration not stated) | -2% | -1% | -3 | i | 15µM* | 1%
COc1ccc(N2CC3=C(C2=O)C(c2ccc(Br)cc2)NC(=O)N3C)cc1 (configuration not stated) | . | . | . | i | 26µM* | .
CCCSCCCNC(=O)Cn1c(-c2cccs2)cc2ccccc21 | . | . | . | i | ? | .
CC1CCN(S(=O)(=O)c2ccc3c(c2)N(CC(=O)NCC(C)c2ccccc2)C(=O)CO3)CC1 (configuration not stated) | . | . | . | i | ? | .
CCc1ccc(CNC(=O)c2cc3c(s2)-c2ccccc2OC3)cc1 | . | . | . | 15µM* | ? | .
CCCOc1ccc(CSCCNC(=S)Nc2ccccc2)cc1 | -8% | ? | 6 | i | ? | 15%
CCOc1ccc(NC(=O)c2c(NC(=O)c3ccco3)sc3c2CCC(C(C)(C)C)C3)cc1 (configuration not stated) | . | . | . | i | ? | .
CCOCCCNC(=O)C(c1ccc(C)cc1)N(Cc1ccc2c(c1)OCO2)C(=O)c1ccccc1O (configuration not stated) | . | . | . | i | i | .
CC(/C=N/NC(=O)c1nnn(-c2nonc2N)c1CN1CCCCC1)=C\c1ccccc1 | -6% | 7.3µM* | 5 | ? | i | ?
Cc1ccc2[nH]c3c(=O)n(CC(=O)Nc4ccc(Br)cc4C)ncc3c2c1 | . | . | . | i | i | .
CCCCCc1c(-c2ccccc2F)ncn1CCc1ccccc1OC | . | . | . | ? | 18µM* | .
Cc1cc(-c2cc(-c3ccc(Cl)cc3)nc(N)c2C#N)co1 | i | 2.6µM* | 11 | i | i | 7.3µM*
CCn1cc2nc(SCc3cc(C)ccc3C)n(CCc3ccccc3)c(=O)c2n1 | . | . | . | i | i | .
O=C(NCc1nnc(SCc2ccccc2)n1-c1ccccc1)C12CC3CC(CC(C3)C1)C2 | 1% | 0% | -2 | i | ? | 1%
CCCCNC(=O)Cn1nc(N2CCN(c3ccccc3OC)CC2)ccc1=O | . | . | . | i | i | .
CCc1ccccc1NC(=O)C1CCN(C(=O)N2CC(C)Oc3ccc(Cl)cc32)CC1 (configuration not stated) | . | . | . | i | i | .
COc1cccc2c1C(=O)c1c(O)c3c(c(O)c1C2=O)CC(O)(C(C)=O)CC3OC1CC(N(C)C)C(O)C(C)O1 (configuration not stated) | -20% | -1% | -18 | ? | 7.3µM* | ?
Cc1c(C(=O)Nc2cccc(Cl)c2)c2ccccn2c1CCc1ccncc1 | i | 7.3µM* | -10 | i | ? | ?
O=S(=O)(c1cc(Cl)c(Cl)cc1Cl)N1CCN2CCCC2C1 (configuration not stated) | 2% | -9% | 15 | i | i | 0.37µM*
Cc1ccc(C(=O)Nc2nnc(-c3ccncc3)o2)cc1 | 1% | 3% | -3 | i | i | 1%
O=C1CC(/C=C/c2ccco2)=Nc2ccccc2N1 | -1% | 4% | 5 | i | i | 6%
CCn1c(-c2cc3ccccc3cc2O)n[nH]c1=S | 174% | 4% | 8 | ? | 21µM* | 4%
CC(=O)Nc1cccc(-c2ccnc3c2CC(C)(C(=O)NCc2cccc(Cl)c2)O3)c1 (configuration not stated) | . | . | . | 15µM* | ? | .
SMILES | ASM inhibitor | MCF10A rereplic | Giardia killer | KB-3-1 cytotox | KB-V1 MDR tox | SW480 rerep
COc1ccccc1C(=O)NC(=S)NNC(=O)c1sc2ccccc2c1Cl | -1% | 5.2µM* | ? | i | i | 20%
CC(OC(=O)c1cccc(-n2cnnn2)c1)C(=O)Nc1ccc(F)c(F)c1F (configuration not stated) | -4% | -6% | 0 | i | ? | -86%
COc1ccc(Cl)cc1NC(=O)C1CCN(S(=O)(=O)c2ccc(F)cc2)CC1 | . | . | . | i | ? | .
COc1ccccc1C(C)NC(=O)CCC(=O)N1CCN(S(=O)(=O)c2ccc(Cl)cc2)CC1 (configuration not stated) | 2% | 4% | 4 | ? | 18µM* | 8%
COc1cccc2c1C(=O)c1c(O)c3c(c(O)c1C2=O)C[C@@](O)(C(=O)CO)C[C@@H]3OC1CC(N)C(O)C(C)O1 (some centres not stated) | -8% | ? | -11 | ? | . | -10%
Cc1ccc(-c2csc3ncnc(-n4cnc5ccccc54)c23)cc1 | -3% | 9.2µM* | -12 | ? | ? | ?
CCSc1nnc(NC(=O)c2cccc(OCc3c(C)noc3C)c2)s1 | ? | ? | 1 | i | i | 6%
O=C(OC1CCCCC1)c1ccc(NC(=O)c2ccco2)cc1 | -10% | 15µM* | -4 | i | i | 11%
CCOc1cc(/C=C/c2ccc3cccc([N+](=O)[O-])c3n2)ccc1OCC(=O)N(C)C | -14% | 28% | -19 | ? | 18µM* | ?
CC1(C)CC(N(Cc2ccc(F)cc2)C(=O)c2ccc(F)cc2)CCO1 (configuration not stated) | 2% | 15% | -9 | i | i | -11%
CCOc1ccc(N(C)S(=O)(=O)c2cc(-c3cc(C)no3)ccc2C)cc1 | -15% | ? | 26 | ? | ? | 21µM*
COc1ccc(CNC(=O)c2c(N)n(CCCN3CCOCC3)c3nc4ccccc4nc23)cc1 | i | ? | 24 | i | ? | 2.6µM*
Cc1cc(C)cc(NC(=O)N2CCC(c3nc4ccccc4o3)CC2)c1 | -1% | 19% | 13 | i | i | 1%
CC(O)CO (configuration not stated) | -10% | 0% | 28 | i | ? | 8%
COc1cc(OC)c2cc(C(=O)N/N=C/c3cccc(OC)c3O)[nH]c2c1 | -14% | 18% | 3 | ? | ? | 3.3µM*
COc1cc(NC(=O)Cn2ncc(Cl)c(Cl)c2=O)c(C)cc1[N+](=O)[O-] | -5% | 3.7µM* | 2 | i | i | ?
CCCCNc1c(-c2ccc(-c3cccc(Cl)c3)cc2)nc2ccccn12 | 282% | ? | -14 | ? | ? | -20%[9.22 µM]
CCOC(=O)c1sc2nccc(N(C)C)c2c1N=CNOCc1c(F)cccc1Cl | 485% | 15µM* | 10 | i | ? | ?
Cc1nc([N+](=O)[O-])cn1CC(=O)c1ccccc1 | 1% | 3% | -3 | i | i | 4%
